The full ranking holds about 33,000 sequences; the median of “E-score (-0.5 to 0.5)” is about -8e-05, and the highest 2% start at about 0.23. Many of the other results were omitted from the sample, so the highest values are more common in it than they were.
What follows are sequences tested against T1, Nrg2 (UniProt P38082) (assay: PBM E-score (8-mer binding enrichment) (E-score (-0.5 to 0.5)); higher = stronger / more preferred TF binding). Settings: protein concentration: 100 nM; construct: GST-full length.
T1 sequence: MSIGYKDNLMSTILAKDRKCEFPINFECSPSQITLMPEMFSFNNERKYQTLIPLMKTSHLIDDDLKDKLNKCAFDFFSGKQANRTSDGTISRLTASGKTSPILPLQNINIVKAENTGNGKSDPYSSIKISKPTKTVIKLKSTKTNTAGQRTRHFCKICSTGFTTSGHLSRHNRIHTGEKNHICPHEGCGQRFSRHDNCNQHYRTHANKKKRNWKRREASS
Protocol: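 Universal 'all 10-mer' protein binding microarrays (Agilent AMADID 015681) probed with GST-tagged S. cerevisiae TFs (full-length or DBD) made by in vitro transcription/translation (PURExpress), about 100-200 nM. Bound TF was detected with fluorescent anti-GST. Each ungapped 8-mer (which stands for itself and its reverse complement) is scored by the PBM enrichment score (E-score), a modified Wilcoxon-Mann-Whitney statistic from -0.5 to +0.5, computed with the Universal PBM Analysis Suite. Scale: above 0.35 generally sequence-specific binding.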

Sequence	PBM E-score
GCAACCTA	0.0294
CGCGCGAG	0.245
ATACCGGA	-0.222
AACAGGGC	0.283
GAAGAGAA	-0.0264
CCCCTTGC	-0.0115
CTTTGGGA	-0.076
ACCTGACC	-0.197
AATTAATT	-0.112
AGCAGACT	-0.138
TACCTGAA	0.0117
ATAGGGTA	0.17
CCGCGGGA	0.284
CAGTATCA	-0.0774
ACATGGTA	-0.0687
GCTGAGCA	0.0693
ATAAATTG	0.272
AACTCGGT	-0.00163
ATTTCCCC	0.153
ATATACAA	0.237
AAGATACA	0.171
ATCAACCC	0.297
GTACGCAA	-0.131
CATGTAGG	0.092
TCAGGGAA	0.0408

Sequence	PBM E-score
AACCCCAT	0.07
AATTCCCG	-0.0292
CACGTCCA	-0.177
CGTTGCAA	0.0314
ATCGTGAA	-0.0316
CAAAGCAA	0.265
AGAATCAG	0.272
ACGAATGA	0.156
AATTAGTC	0.107
ATACTGAT	0.225
AACAAAGG	0.0899
AGCATATC	0.0744
ACATTAAA	0.143
AGCATGCA	0.00231
TTAATTAA	0.198
ATTCATAC	0.238
ATATTTCC	0.206
AATATAAG	0.258
AATCGATA	0.158
AACGCGCA	0.0385
CATGAATC	0.115
CATCAATC	-0.0356
CGAACAAC	0.152
AATACTAG	0.241
TTACTAAA	0.123

Sequence	PBM E-score
TTAACAAA	0.094
ACTCCAGC	-0.0193
ATTTTCTC	0.106
CGGGACCC	-0.0126
GTCCCTTA	0.288
TAAATGCA	0.275
TGCTTGAA	0.0462
CGATATAG	0.14
AGGTGTAC	-0.145
GCCACGGA	-0.0858
AAGAATGG	0.0626
TCAAAGAA	-0.123
AGGGTCCC	0.397
TGATAGAA	-0.0926
AAAGCAGT	0.201
AGTTCTAG	-0.0512
ATTGCGCA	0.143
ATTGTGCA	0.0869
CATTGCAA	-0.00795
CGCACGAG	-0.0371
AAACTAGA	-0.0323
AGGGTCGG	0.0394
GCCCTCAC	-0.177
CCGCGAAA	0.0786
AAGGTTTG	0.0916

Sequence	PBM E-score
GCGAGTAA	0.198
AGCAGTGC	-0.287
ATAAATTC	0.0818
CAACCCTC	0.0136
GGCCCCAA	-0.0979
GGCCGCCA	0.0869
ACCGCAAG	0.00329
ATCAACCA	0.0788
CAAAACCA	0.249
GGACAAGA	0.159
CCGGGCAC	-0.16
ACCCTGCC	0.0806
ATTAACTA	0.136
GGGCCCCC	-0.279
ATCAATTA	0.271
AGAGGGTC	-0.0416
AGATACTC	0.1
CGCCCGCA	0.229
CATAATTA	0.173
GCAATAAC	0.0808
ATATGACA	0.244
CCTGTATA	0.0265
ACCAACTC	-0.0268
CAAAGCGG	-0.0751
GCTAAGAA	-0.103

Sequence	PBM E-score
AGCTGGCG	-0.158
GATTCGCA	0.121
CTTCGATC	-0.00647
ATGCGCAA	0.182
AAGGACCT	0.0061
GGCGCTAA	-0.0159
AACCCGCC	0.00993
AGGGTCAA	0.236
GATTTCGC	0.281
AATATAAT	0.0957
AATAATAG	0.0626
TATATATA	0.269
TGAGGACA	0.0644
TATAAATA	0.255
GGCGCAGA	-0.0307
GCGCAGAA	0.248
GGTGGGAA	-0.0571
ATTAAACC	0.199
AGTATAAC	-0.131
CCGGGTCC	-0.171
ACGATACA	-0.0148
ACAATACC	0.291
TGTTGCAA	0.268
CAGTACTC	-0.171
GGCGCCTA	-0.0964

Sequence	PBM E-score
AATTCTCC	0.118
CGGCTTGA	-0.0482
CACAGCCA	-0.0609
CTTGCAAC	0.124
AAGGGTCG	0.132
AGCTTACA	0.128
CCTCCTCC	-0.283
GCTGATAC	-0.0795
CGGACCTC	-0.0835
ACTCCCGG	-0.0764
AACATAAC	0.134
GTATCATA	0.251
CCTACGCA	-0.133
TATTTCCA	0.0167
CTACTGAG	-0.00592
CCAGGGGC	0.0624
AATAGTTG	0.248
CGCGAACA	0.264
CATTAAAA	0.252
CAGGTTAA	-0.0788
CGATCCTA	0.00763
CCCCAGAA	-0.0495
TAAACTAA	0.186
GAACTCGA	0.0868
TACATACA	0.199

Sequence	PBM E-score
ACCGCAAC	0.269
ATTTATCA	0.225
CATGGCCG	0.258
CCATCCTC	-0.111
AATTCGCC	0.167
CCTCTTTC	-0.184
CACGCGAG	0.225
CTTTAATA	0.125
ATAACATA	0.123
TAGCATGA	0.149
ATAGTAGG	0.0354
CAATGCGC	0.145
GTATGCAA	0.0781
ATCTTTGC	0.133
CCTGACCA	0.142
GCAATAGC	0.133
CTTAGTCA	-0.0736
GCTTCGTA	-0.102
GACTCTCA	-0.0326
ATTATTCC	0.0891
CCGAATTA	-0.00177
CCGGCGAA	0.0927
